Source: ChEMBL document CHEMBL1157539, “Thousands of chemical starting points for antimalarial lead identification” (Nature, 2010)

Experiments:
Type in all cases: functional
Plasmodium falciparum [1] = assay: GSK_TCMDC: Inhibition of Plasmodium falciparum 3D7 in whole red blood cells, using parasite LDH activity as an index of growth. Test compounds present at 2uM
Plasmodium falciparum [2] = assay: GSK_TCMDC: Inhibition of Plasmodium falciparum Dd2 in whole red blood cells, using parasite LDH activity as an index of growth. Test compounds present at 2uM
HepG2 = assay: GSK_TCMDC: Percent inhibition of human HepG2 cell line. Test compounds present at 10uM.

O=C(/C=C/c1ccc(Cl)c(Cl)c1)NCCCCCN1CCC(NC(=O)Nc2ccc(Br)cc2)CC1
Inhibition (Plasmodium falciparum [1]): 100% | Inhibition (Plasmodium falciparum [2]): 7% | Inhibition (HepG2): 36%

COc1ccc(-c2ccc(S(=O)(=O)Nc3cc4c(cc3OC(C)C)CCNCC4)cc2)cc1.Cl
Inhibition (Plasmodium falciparum [1]): 86% | Inhibition (Plasmodium falciparum [2]): 0% | Inhibition (HepG2): 16%

O=C(Cc1ccccc1)NC1CCN(c2ccnc3cc(Cl)ccc23)C1.O=C(O)C(F)(F)F (stereo not drawn)
Inhibition (Plasmodium falciparum [1]): 100% | Inhibition (Plasmodium falciparum [2]): 78% | Inhibition (HepG2): 6%

COc1ccc(CCn2c(=N)c(C(=O)NCc3ccccc3)cc3c(=O)n4ccccc4nc32)cc1
Inhibition (Plasmodium falciparum [1]): 100% | Inhibition (Plasmodium falciparum [2]): 18% | Inhibition (HepG2): 14%

COc1ccc(CNCc2cccc(-c3cccc(-c4nc5cccc(C)c5[nH]4)c3)c2)cc1.O=C(O)C(F)(F)F
Inhibition (Plasmodium falciparum [1]): 100% | Inhibition (Plasmodium falciparum [2]): 60% | Inhibition (HepG2): 31%

CC(CNC(=O)C(c1cc2ccccc2o1)N1CCN(C(c2ccccc2)c2ccccc2)CC1)c1ccccc1 (stereo not drawn)
Inhibition (Plasmodium falciparum [1]): 99% | Inhibition (Plasmodium falciparum [2]): 89% | Inhibition (HepG2): 2%

O=C(Nc1cccc(-c2cc(-c3c(Cl)cccc3Cl)no2)c1)c1cnc2ccccc2c1
Inhibition (Plasmodium falciparum [1]): 87% | Inhibition (Plasmodium falciparum [2]): 34% | Inhibition (HepG2): 0%

Cc1nc2ccc3ccc(CNc4ccc(C(=O)CC(CCC(=O)O)C(=O)O)cc4)cc3c2c(=O)[nH]1.[Cl-].[Na+] (stereo not drawn)
Inhibition (Plasmodium falciparum [1]): 95% | Inhibition (Plasmodium falciparum [2]): 96% | Inhibition (HepG2): 51%

CC1CCCCN1Cc1cccc(-c2c[nH]c3nc(NC4CCCC4)ncc23)c1.O=C(O)C(F)(F)F (stereo not drawn)
Inhibition (Plasmodium falciparum [1]): 93% | Inhibition (Plasmodium falciparum [2]): 14% | Inhibition (HepG2): 0%

Cc1ccccc1C1CCN(C2CCC(NC(=O)/C=C/c3cccc(F)c3F)CC2)CC1 (stereo not drawn)
Inhibition (Plasmodium falciparum [1]): 89% | Inhibition (Plasmodium falciparum [2]): 45% | Inhibition (HepG2): 57%

O=C(Nc1ccc(OC2CCN(Cc3ccc(F)cc3)C2)c(Cl)c1)c1cccs1.O=C(O)C(F)(F)F (stereo not drawn)
Inhibition (Plasmodium falciparum [1]): 98% | Inhibition (Plasmodium falciparum [2]): 97% | Inhibition (HepG2): 21%

CCN(CC)c1ccccc1CNC(=O)c1cc(Cl)c(N)cc1OC
Inhibition (Plasmodium falciparum [1]): 97% | Inhibition (Plasmodium falciparum [2]): 94% | Inhibition (HepG2): 6%

NC(=S)Cc1ccc2c(c1)OCO2
Inhibition (Plasmodium falciparum [1]): 96% | Inhibition (Plasmodium falciparum [2]): 0% | Inhibition (HepG2): 43%

CCCN(CC1CC1)c1ncc(-c2ccccc2CNCc2ccccc2O)cn1
Inhibition (Plasmodium falciparum [1]): 100% | Inhibition (Plasmodium falciparum [2]): 98% | Inhibition (HepG2): 4%

CC(C)CNC(=O)c1ccnc(-c2ccc(CNC3Cc4ccccc4C3)cc2)c1.O=C(O)C(F)(F)F
Inhibition (Plasmodium falciparum [1]): 99% | Inhibition (Plasmodium falciparum [2]): 29% | Inhibition (HepG2): 25%

CCOc1c(CNCCCNc2cc(O)c3ccccc3n2)cc(I)cc1OC
Inhibition (Plasmodium falciparum [1]): 91% | Inhibition (Plasmodium falciparum [2]): 6% | Inhibition (HepG2): 0%

Cc1ccc(Cn2ncc(N3CC(C)NC(C)C3)c(Cl)c2=O)cc1NC(=O)Nc1ccc(-c2ccccc2)cc1.O=C(O)C(F)(F)F (stereo not drawn)
Inhibition (Plasmodium falciparum [1]): 100% | Inhibition (Plasmodium falciparum [2]): 29% | Inhibition (HepG2): 51%

CC(=O)c1ccc(NC(=O)Nc2ccc(N(C)c3ccnc(NC4CC4)n3)cc2)cc1
Inhibition (Plasmodium falciparum [1]): 100% | Inhibition (Plasmodium falciparum [2]): 60% | Inhibition (HepG2): 59%

Cn1c(=O)c(-c2c(Cl)cccc2Cl)cc2cnc(Nc3ccc(N4CCOCC4)cc3)nc21
Inhibition (Plasmodium falciparum [1]): 98% | Inhibition (Plasmodium falciparum [2]): 97% | Inhibition (HepG2): 64%

Clc1cccc(C=NNc2nc(=Nc3ccccc3)[nH]c(=Nc3ccccc3)[nH]2)c1
Inhibition (Plasmodium falciparum [1]): 92% | Inhibition (Plasmodium falciparum [2]): 15% | Inhibition (HepG2): 0%

COc1cc2nc(N3CCC(CNC(=O)c4ccc(-c5ccc(C(=O)N(C)C)cc5O)cc4)CC3)nc(N)c2cc1OC
Inhibition (Plasmodium falciparum [1]): 100% | Inhibition (Plasmodium falciparum [2]): 90% | Inhibition (HepG2): 2%

CCCNCc1ccc(-c2ccc(CN(CCOC)C(=O)CCCOCc3ccccc3)cc2)nc1.O=C(O)C(F)(F)F
Inhibition (Plasmodium falciparum [1]): 93% | Inhibition (Plasmodium falciparum [2]): 13% | Inhibition (HepG2): 0%

CCOc1ccc(-c2nonc2NC(=O)c2ccc(OC)cc2)cc1OCC
Inhibition (Plasmodium falciparum [1]): 98% | Inhibition (Plasmodium falciparum [2]): 77% | Inhibition (HepG2): 0%

CN(C)CCCOc1c(C(C)(C)C)cc(-c2cc(C(C)(C)C)c(OCCCN(C)C)c(C(C)(C)C)c2)cc1C(C)(C)C
Inhibition (Plasmodium falciparum [1]): 100% | Inhibition (Plasmodium falciparum [2]): 99% | Inhibition (HepG2): 25%

CC[C@H](C)CNC(=O)c1cncc(-c2cccc(CNC3Cc4ccccc4C3)c2)c1.O=C(O)C(F)(F)F
Inhibition (Plasmodium falciparum [1]): 100% | Inhibition (Plasmodium falciparum [2]): 76% | Inhibition (HepG2): 5%

COc1cccc(OC2CCN(C(=O)c3cc(C(C)(C)C)nn3Cc3ccccc3)CC2)c1
Inhibition (Plasmodium falciparum [1]): 100% | Inhibition (Plasmodium falciparum [2]): 98% | Inhibition (HepG2): 3%

CCCCCCC(C)c1cc(OCCN(CC)CC)c2c(c1)OC(C)(C)C=C2c1ccncc1.Cl (stereo not drawn)
Inhibition (Plasmodium falciparum [1]): 90% | Inhibition (Plasmodium falciparum [2]): 71% | Inhibition (HepG2): 14%

O=C(Nc1cccc(-c2cccc(-c3ccc(F)cc3)n2)c1)c1ccc([N+](=O)[O-])o1
Inhibition (Plasmodium falciparum [1]): 99% | Inhibition (Plasmodium falciparum [2]): 42% | Inhibition (HepG2): 100%

Cc1cc(=NN=Cc2cccc(Cl)c2)c2ccccc2[nH]1
Inhibition (Plasmodium falciparum [1]): 100% | Inhibition (Plasmodium falciparum [2]): 100% | Inhibition (HepG2): 22%

C[C@H](Cc1ccc(S(=O)(=O)c2ccc(C[C@@H](C)NC[C@H](O)c3cccc(Cl)c3)cc2)cc1)NC[C@H](O)c1cccc(Cl)c1.Cl
Inhibition (Plasmodium falciparum [1]): 99% | Inhibition (Plasmodium falciparum [2]): 98% | Inhibition (HepG2): 100%

COc1ccc(-c2csc3ncnc(Cl)c23)cc1OC
Inhibition (Plasmodium falciparum [1]): 93% | Inhibition (Plasmodium falciparum [2]): 84% | Inhibition (HepG2): 0%

CC(C)CCNc1nc(NCCc2ccccc2)c2cc(O)ccc2n1
Inhibition (Plasmodium falciparum [1]): 100% | Inhibition (Plasmodium falciparum [2]): 97% | Inhibition (HepG2): 6%

CC(CN(C)C)C(=O)Nc1ccc(-c2cccc(-c3nc4ccccc4[nH]3)c2)cc1 (stereo not drawn)
Inhibition (Plasmodium falciparum [1]): 99% | Inhibition (Plasmodium falciparum [2]): 57% | Inhibition (HepG2): 68%

CC(=O)Nc1cccc(CNc2cc(C)nc(Nc3ccc(C)cc3)n2)c1
Inhibition (Plasmodium falciparum [1]): 82% | Inhibition (Plasmodium falciparum [2]): 23% | Inhibition (HepG2): 18%

C/C=C/COc1ccc(-c2c(C)[nH]c(C)c(Cl)c2=O)cc1
Inhibition (Plasmodium falciparum [1]): 97% | Inhibition (Plasmodium falciparum [2]): 97% | Inhibition (HepG2): 0%

COc1cc(-c2nc(-c3ccc([N+](=O)[O-])cc3)c(-c3ccccc3)[nH]2)cc(OC)c1O
Inhibition (Plasmodium falciparum [1]): 98% | Inhibition (Plasmodium falciparum [2]): 56% | Inhibition (HepG2): 7%

N#Cc1cccc(C(=O)Nc2ccc(-c3cccc(CN4CCC(O)CC4)c3)cc2)c1.O=C(O)C(F)(F)F
Inhibition (Plasmodium falciparum [1]): 100% | Inhibition (Plasmodium falciparum [2]): 68% | Inhibition (HepG2): 33%

CC(=O)Nc1cccc(C(=O)Nc2nc3ccc(-c4cc(=O)[nH]c(Nc5ccccc5Cl)n4)cc3[nH]2)c1
Inhibition (Plasmodium falciparum [1]): 99% | Inhibition (Plasmodium falciparum [2]): 62% | Inhibition (HepG2): 0%

COc1ccc(-n2nc(C)c3c2NC(=O)CC3c2ccccc2OCc2ccc(F)cc2)cc1 (stereo not drawn)
Inhibition (Plasmodium falciparum [1]): 93% | Inhibition (Plasmodium falciparum [2]): 65% | Inhibition (HepG2): 53%

CN1CC[C@@H](Oc2cc(Nc3nc(-c4ccc(C#N)cc4)cs3)ccc2Cl)C1.Cl
Inhibition (Plasmodium falciparum [1]): 99% | Inhibition (Plasmodium falciparum [2]): 24% | Inhibition (HepG2): 12%

CN(C)CCCNc1ncnc2c1[nH]c1ccc(F)cc12
Inhibition (Plasmodium falciparum [1]): 100% | Inhibition (Plasmodium falciparum [2]): 0% | Inhibition (HepG2): 14%

Clc1ccc(CNc2ccnc(NCCc3coc4ccccc34)n2)c(Cl)c1
Inhibition (Plasmodium falciparum [1]): 86% | Inhibition (Plasmodium falciparum [2]): 39% | Inhibition (HepG2): 26%

CCCC(=O)Nc1ccc(OCCCN(Cc2ccccc2OC(F)(F)F)c2ccc(C#N)c(C(F)(F)F)c2)cc1
Inhibition (Plasmodium falciparum [1]): 94% | Inhibition (Plasmodium falciparum [2]): 95% | Inhibition (HepG2): 0%

CN1CCC(C(=O)Nc2ccc(-c3ccc(-c4nc5cc(C(F)(F)F)ccc5[nH]4)s3)cc2)CC1
Inhibition (Plasmodium falciparum [1]): 100% | Inhibition (Plasmodium falciparum [2]): 95% | Inhibition (HepG2): 53%

Cc1c(S(=O)(=O)Nc2ccc3nccc(N4CC(C)NC(C)C4)c3c2)sc2ccc(Cl)cc12.Cl (stereo not drawn)
Inhibition (Plasmodium falciparum [1]): 92% | Inhibition (Plasmodium falciparum [2]): 0% | Inhibition (HepG2): 0%

Br.CC1(C)NC(N)=NC(=N)N1OCCCOc1cc(Cl)cc(Cl)c1
Inhibition (Plasmodium falciparum [1]): 95% | Inhibition (Plasmodium falciparum [2]): 97% | Inhibition (HepG2): 62%

CCN(CC)CCN(Cc1ccc(-c2ccc(C(F)(F)F)cc2)cc1)C(=O)Cn1cc(Cc2cnn(C)c2)c(=O)nc1/C=C/c1ccc(F)cc1.O=C(O)C(O)C(O)C(=O)O
Inhibition (Plasmodium falciparum [1]): 96% | Inhibition (Plasmodium falciparum [2]): 91% | Inhibition (HepG2): 6%

O=C(NCCCCN1CCC(c2ccc3c(c2OCCN2CCCC2=O)CCCC3)CC1)c1ccc(-c2ccc(C(F)(F)F)cc2)cc1
Inhibition (Plasmodium falciparum [1]): 88% | Inhibition (Plasmodium falciparum [2]): 1% | Inhibition (HepG2): 56%

Cc1cccc2nc(-c3cccc(-c4ccc(NC(=O)COc5ccccc5C(N)=O)cc4)c3)[nH]c12
Inhibition (Plasmodium falciparum [1]): 100% | Inhibition (Plasmodium falciparum [2]): 47% | Inhibition (HepG2): 18%

Br.CCCOc1ccc(CCCON2C(N)=NC(N)=NC2(C)C)cc1
Inhibition (Plasmodium falciparum [1]): 95% | Inhibition (Plasmodium falciparum [2]): 94% | Inhibition (HepG2): 65%

O=C(Cn1c(SCc2cccc(F)c2F)cc(=O)c2ccccc21)N(CCN1CCCCC1)Cc1ccc(-c2ccc(C(F)(F)F)cc2)cc1.O=C(O)C(O)C(O)C(=O)O
Inhibition (Plasmodium falciparum [1]): 99% | Inhibition (Plasmodium falciparum [2]): 82% | Inhibition (HepG2): 41%

Clc1ccc(-c2cc(-c3csc(NCCN4CCCCC4)n3)on2)cc1
Inhibition (Plasmodium falciparum [1]): 91% | Inhibition (Plasmodium falciparum [2]): 30% | Inhibition (HepG2): 81%

CCCN(CCC)C(=O)c1cc(C(=O)N[C@@H](Cc2ccccc2)[C@H](O)CNC2CC2)cc(N2CCCCS2(=O)=O)c1
Inhibition (Plasmodium falciparum [1]): 100% | Inhibition (Plasmodium falciparum [2]): 98% | Inhibition (HepG2): 0%

Nc1ncc(-c2ccc(F)cc2)cc1-c1nc2ccc(Cl)cc2[nH]1
Inhibition (Plasmodium falciparum [1]): 99% | Inhibition (Plasmodium falciparum [2]): 44% | Inhibition (HepG2): 45%

Cc1ccccc1Nc1nc(NCCCO)c2ccccc2n1.Cl
Inhibition (Plasmodium falciparum [1]): 83% | Inhibition (Plasmodium falciparum [2]): 50% | Inhibition (HepG2): 0%

O=C(O)C(F)(F)F.c1cc(-c2ccc(CNC3CC3)cc2)cc(-c2nc3ccccc3[nH]2)c1
Inhibition (Plasmodium falciparum [1]): 96% | Inhibition (Plasmodium falciparum [2]): 8% | Inhibition (HepG2): 17%

OC1(c2ccccc2)c2cc(Cl)ccc2OC1c1nc2c(Cl)ccc(Cl)c2o1 (stereo not drawn)
Inhibition (Plasmodium falciparum [1]): 98% | Inhibition (Plasmodium falciparum [2]): 89% | Inhibition (HepG2): 7%

O=C(Nc1ccc(Oc2ccccc2)cc1)N[C@H]1CCN(Cc2ccc(OCCCN3CCCCC3)cc2)C1
Inhibition (Plasmodium falciparum [1]): 100% | Inhibition (Plasmodium falciparum [2]): 6% | Inhibition (HepG2): 13%

O=C(CSc1nc(-c2ccccc2Cl)ns1)Nc1cccc(Cl)c1
Inhibition (Plasmodium falciparum [1]): 96% | Inhibition (Plasmodium falciparum [2]): 89% | Inhibition (HepG2): 0%

CCn1c(Sc2ccc(C#N)c([N+](=O)[O-])c2)nnc1-c1ccc(Cl)cc1
Inhibition (Plasmodium falciparum [1]): 97% | Inhibition (Plasmodium falciparum [2]): 93% | Inhibition (HepG2): 0%

COc1cccc(N(CCCN2C(=O)c3cccc4cccc(c34)C2=O)C(=O)c2ccccc2C)c1
Inhibition (Plasmodium falciparum [1]): 86% | Inhibition (Plasmodium falciparum [2]): 70% | Inhibition (HepG2): 20%
